Compounds without any hit were thinned out: in the full panel of roughly 79,000, 15% have a hit. Unmarked numbers belong to inactive results. The source made the active and inactive calls. No stated cut-off is given here; in the data, active means growth inhibition above about 70%; inactive means the rest.
What was measured:
[1] = NCI Yeast Anticancer Drug Screen. Data for the rad52 strain (AID 147);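 further: 0% = growth of vehicle-treated control cultures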; details: S. cerevisiae rad52 mutant growth inhibition, active compounds read high
In short: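 Screen used a yeast mutant impaired in DNA repair. After compound exposure, growth was measured. Values reflect inhibition compared with vehicle-treated cells.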

[2] = NCI Yeast Anticancer Drug Screen. Data for the wt1 strain (AID 149);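 further: 0% = growth of vehicle-treated wt1 cultures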; details: S. cerevisiae wt1 strain (SPY 50644) growth inhibition, active compounds read high
In short: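 Each compound is tested on wt1 yeast and the loss of growth versus vehicle gives the inhibition value.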

[3] = NCI Yeast Anticancer Drug Screen. Data for the rad50EPP+ strain (AID 151);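 further: 0% = growth of vehicle-treated control cultures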; details: S. cerevisiae rad50 mutant strain, active compounds read high
In short: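 Exposing the rad50EPP+ strain to each compound, growth was compared with vehicle-only cultures to give inhibition.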

[4] = NCI Yeast Anticancer Drug Screen. Data for the mgt1 strain (AID 153); details: S. cerevisiae mgt1 mutant growth inhibition, active compounds read high
In short: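 Genetically defined yeast (mgt1) treated with compound; inhibition of growth expressed against vehicle-treated controls.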

[5] = NCI Yeast Anticancer Drug Screen. Data for the rad50 strain (AID 155);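 further: 0% = growth of vehicle-only cultures of the same strain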; details: S. cerevisiae rad50 strain growth inhibition, active compounds read high
In short: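 Vehicle-treated cultures provide the reference for the growth inhibition reported for compound-exposed, repair-deficient yeast.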

[6] = NCI Yeast Anticancer Drug Screen. Data for the mec2-1 strain (AID 157); details: S. cerevisiae mec2-1 strain, active compounds read high
In short: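 Readout is yeast growth inhibition, normalised to vehicle-treated controls, in the mec2-1 strain exposed to compound.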

[7] = NCI Yeast Anticancer Drug Screen. Data for the rad14 strain (AID 159);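 further: 0% = growth of vehicle-treated control cultures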; details: S. cerevisiae rad14 strain growth inhibition, active compounds read high
In short: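 Inhibition of growth is reported for a repair-deficient yeast mutant following compound treatment, calculated relative to cultures that received vehicle.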

[8] = NCI Yeast Anticancer Drug Screen. Data for the sgs1 mgt1 strain (AID 161);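 further: 0% = growth of cultures given vehicle only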; details: S. cerevisiae sgs1 mgt1 strain, active compounds read high
In short: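 Compounds are added to genetically altered yeast, and growth is compared with cultures given vehicle alone to give percent inhibition.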

[9] = NCI Yeast Anticancer Drug Screen. Data for the CLN2oe strain (AID 163);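 further: 0% = growth of vehicle-only control cultures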; details: S. cerevisiae CLN2oe strain, active compounds read high
In short: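 Values reflect how much compound exposure reduced yeast growth, referenced to vehicle-exposed cells. Assay organism is a strain with a defined genetic change affecting cell-cycle control.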

[10] = NCI Yeast Anticancer Drug Screen. Data for the cln2 rad14 strain (AID 165);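 further: 0% = growth equal to vehicle treated cultures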; details: S. cerevisiae cln2 rad14 strain, active compounds read high
In short: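 Relative to vehicle controls, growth inhibition of compound-treated cln2 rad14 yeast was recorded.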

[11] = NCI Yeast Anticancer Drug Screen. Data for the bub3 strain (AID 167); details: S. cerevisiae bub3 mutant strain, active compounds read high
In short: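 Mutant yeast screening strain plus compound; vehicle-treated cultures serve as the 0% inhibition reference.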

[12] = NCI Yeast Anticancer Drug Screen. Data for the wt2 strain (AID 169); details: S. cerevisiae wt2 strain growth inhibition, active compounds read high
In short: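 Values express reduction in yeast growth under compound treatment, referenced to vehicle-treated cells.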

[13] = NCI Yeast Anticancer Drug Screen. Data for the mlh1 strain (AID 171);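 further: 0% = growth of vehicle-treated control cultures of the same strain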; details: S. cerevisiae mlh1 strain growth inhibition, active compounds read high
In short: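 Steps: expose the defined-mutant yeast strain to compound; expose a parallel culture to vehicle; measure growth; express compound effect as inhibition relative to the vehicle culture.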

[14] = NCI Yeast Anticancer Drug Screen. Data for the sgs1 strain (AID 173);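 further: 0% = growth of vehicle-only control cultures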; details: S. cerevisiae sgs1 mutant, active compounds read high
In short: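 Treat defined-mutant yeast with compound; measure growth; calculate inhibition relative to vehicle-treated cells.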

[15] = NCI Yeast Anticancer Drug Screen. Data for the rad18 strain (AID 177); details: S. cerevisiae rad18 mutant growth inhibition, active compounds read high
In short: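 A genetically defined yeast mutant impaired in DNA damage repair was treated with test compounds, then its growth was measured against cultures receiving vehicle alone.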

[16] = at 5.0 µM (retest, dose inferred, filed as 0.5)
[17] = at 50.0 µM (retest, dose inferred, filed as 5.0)

## O=P(NC1CCCCC1)(OCc1ccccc1)OCc1ccccc1
[1]; at 1.2 µM
  growth inhibition: -1%
[1]; at 3.7 µM
  growth inhibition: 4%
[1]; at 11.0 µM
  growth inhibition: 16%
[1]; at 33.0 µM
  growth inhibition: 26%
[1]; at 100.0 µM
  growth inhibition: 26%
[2]; at 1.2 µM
  growth inhibition: 0%
[2]; at 3.7 µM
  growth inhibition: 3%
[2]; at 11.0 µM
  growth inhibition: 0%
[2]; at 33.0 µM
  growth inhibition: 3%
[2]; at 100.0 µM
  growth inhibition: 7%
[3]; at 1.2 µM
  growth inhibition: 2%
[3]; at 3.7 µM
  growth inhibition: 4%
[3]; at 11.0 µM
  growth inhibition: 10%
[3]; at 33.0 µM
  growth inhibition: 9%
[3]; at 100.0 µM
  growth inhibition: 7%
[4]; at 1.2 µM
  growth inhibition: -1%
[4]; at 3.7 µM
  growth inhibition: 0%
[4]; at 11.0 µM
  growth inhibition: 4%
[4]; at 33.0 µM
  growth inhibition: 4%
[4]; at 100.0 µM
  growth inhibition: 7%
[5]; at 1.2 µM
  growth inhibition: 3%
[5]; at 3.7 µM
  growth inhibition: 5%
[5]; [16]
  growth inhibition: 8%
[5]; at 11.0 µM
  growth inhibition: 11%
[5]; at 33.0 µM
  growth inhibition: 19%
[5]; [17]
  growth inhibition: 14%
[5]; at 50.0 µM
  growth inhibition: 73.3% (active)
[5]; at 100.0 µM
  growth inhibition: 26%
[6]; at 1.2 µM
  growth inhibition: 1%
[6]; at 3.7 µM
  growth inhibition: 1%
[6]; [16]
  growth inhibition: 5%
[6]; at 11.0 µM
  growth inhibition: 7%
[6]; at 33.0 µM
  growth inhibition: 10%
[6]; [17]
  growth inhibition: 4%
[6]; at 50.0 µM
  growth inhibition: 23.6%
[6]; at 100.0 µM
  growth inhibition: 11%
[7]; at 1.2 µM
  growth inhibition: -1%
[7]; at 3.7 µM
  growth inhibition: -2%
[7]; at 11.0 µM
  growth inhibition: 4%
[7]; at 33.0 µM
  growth inhibition: 6%
[7]; at 100.0 µM
  growth inhibition: 13%
[8]; [16]
  growth inhibition: 7%
[8]; [17]
  growth inhibition: 7%
[8]; at 50.0 µM
  growth inhibition: 42.3%
[9]; at 1.2 µM
  growth inhibition: 7%
[9]; at 3.7 µM
  growth inhibition: 2%
[9]; at 11.0 µM
  growth inhibition: 10%
[9]; at 33.0 µM
  growth inhibition: 12%
[9]; at 100.0 µM
  growth inhibition: 17%
[10]; [16]
  growth inhibition: 15%
[10]; [17]
  growth inhibition: 9%
[10]; at 50.0 µM
  growth inhibition: -12.7%
[11]; at 1.2 µM
  growth inhibition: 0%
[11]; at 3.7 µM
  growth inhibition: 4%
[11]; [16]
  growth inhibition: 3%
[11]; at 11.0 µM
  growth inhibition: 3%
[11]; at 33.0 µM
  growth inhibition: 5%
[11]; [17]
  growth inhibition: 2%
[11]; at 50.0 µM
  growth inhibition: 7.8%
[11]; at 100.0 µM
  growth inhibition: 2%
[12]; at 1.2 µM
  growth inhibition: 1%
[12]; at 3.7 µM
  growth inhibition: 2%
[12]; at 11.0 µM
  growth inhibition: 2%
[12]; at 33.0 µM
  growth inhibition: 4%
[12]; at 100.0 µM
  growth inhibition: 8%
[13]; at 1.2 µM
  growth inhibition: -7%
[13]; at 3.7 µM
  growth inhibition: 0%
[13]; at 11.0 µM
  growth inhibition: 2%
[13]; at 33.0 µM
  growth inhibition: 4%
[13]; at 100.0 µM
  growth inhibition: 7%
[14]; at 1.2 µM
  growth inhibition: 0%
[14]; at 3.7 µM
  growth inhibition: -1%
[14]; at 11.0 µM
  growth inhibition: 0%
[14]; at 33.0 µM
  growth inhibition: 9%
[14]; at 100.0 µM
  growth inhibition: 17%
[15]; at 1.2 µM
  growth inhibition: -1%
[15]; at 3.7 µM
  growth inhibition: 3%
[15]; at 11.0 µM
  growth inhibition: 13%
[15]; at 33.0 µM
  growth inhibition: 26%
[15]; at 100.0 µM
  growth inhibition: 28%

Source: PubChem BioAssay (NCI)
